Most compounds without a hit are left out; they make up all but 4.6% or so of the library.
TRHR ag – agonists of human TRH receptor. P34981. TRHR cells, calcium flux fluo-8, FDSS agonist mode. activation, % at 2 µM. 0.18% of 360,000 active. AID 493084; note: 0% is about no effect
Target sequence (P34981 whole entry, looked up): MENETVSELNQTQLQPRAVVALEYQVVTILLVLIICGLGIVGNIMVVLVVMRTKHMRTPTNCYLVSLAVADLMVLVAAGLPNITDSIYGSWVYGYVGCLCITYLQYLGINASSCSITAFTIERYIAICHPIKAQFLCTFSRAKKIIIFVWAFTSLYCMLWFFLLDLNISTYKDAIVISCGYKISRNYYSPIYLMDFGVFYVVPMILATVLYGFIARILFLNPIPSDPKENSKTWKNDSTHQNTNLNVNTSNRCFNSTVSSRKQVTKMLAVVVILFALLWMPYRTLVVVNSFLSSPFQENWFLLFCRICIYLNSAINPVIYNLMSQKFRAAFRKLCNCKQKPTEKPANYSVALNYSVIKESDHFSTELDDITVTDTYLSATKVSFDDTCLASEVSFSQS
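Read-out: compound-evoked intracellular calcium rise in TRHR cells, fluo-8 dye, kinetic FDSS fluorescence at 1 s/cycle following a 10-cycle baseline. Cells cultured overnight before dye loading (30 min–1.5 h, RT).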
D1 antag – human D1 dopamine receptor antagonism. HEK293 TREx D1 cells, calcium flux, dopamine EC80; stronger effect = lower value. P21728. activity change, negative = inhibition, % at 10 µM. 3.2% of 360,000 active; in the data active = activity change below about -30%; note: % is set by controls: 0 for no effect and ±100 for the full control effect
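Tetracycline-induced HEK293 Trex D1 cells, force-coupled to calcium, dye-loaded; compounds added and read 180 s, then EC80 dopamine added and calcium flux tracked kinetically another 180 s.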
TRHR PAM – allosterically enhances the human TRH receptor; P34981; TRHR cells, fluo-8 calcium fluorescence, EC20 TRH enhancement; enhancement, % at 2 µM; 0.66% of 360,000 active; in the data active = enhancement above about 30%; note: 0% is about no effect
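Enhancer read-out: after compound pinning and an initial kinetic agonist-mode read, an EC20 of TRH (10 nM final) was injected and fluo-8 calcium signal (Ex 480/Em 530) followed at 1 s/cycle for 100 cycles in TRHR-expressing cells.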
D1 PAM – potentiators of human D1 dopamine receptor; P21728; HEK293 TREx D1 cells, calcium flux, dopamine EC20 potentiation; potentiation, % at 10 µM; 0.036% of 360,000 active; AID 504651; in the data active = potentiation above about 30%; note: 0% is about no effect
D1 agonist – agonists of human D1 dopamine receptor; P21728; HEK293 T-REx D1 cells, calcium flux, agonist mode; activation, % at 2 µM; 1% of 360,000 active; note: 0% is about no effect
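Inducible HEK293 T-REx D1 cells, force-coupled to calcium signalling, were plated at 4000 cells/well with tetracycline and held overnight at 30 C. After no-wash calcium dye loading, compound-evoked calcium rise over 180 s flagged agonists.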
Active calls of the source: *; . = no result shown; ! = not active in a repeat. Cut-off read from the data, not from the text of the source, unless noted: active = activation above about 30%; inactive = the rest.

SMILES	TRHR ag	D1 antag	TRHR PAM	D1 PAM	D1 agonist
c1ccc(-c2ccccc2OCCOCCN2CCCCC2)cc1	1	-47*	3	-11	24
Cc1c(C(=O)N(Cc2ccc(N(C)C)cc2)CC2CCCO2)oc2ccc(Cl)cc12 (configuration not stated)	1	-14	-4	0	1
CCP(=O)(c1cccc([N+](=O)[O-])c1)c1cccc([N+](=O)[O-])c1	0	-8	3	-3	3
Cc1ccc(C)c(NC(=O)CSc2c(C)cnc3c2c(=O)n(C)c(=O)n3C)c1	0	.	3	-1	-2
CC(=O)Nc1cccc(NC(=O)c2cccc3cccnc23)c1	-1	-3	-6	-2	1
COc1cccc2cc(-c3ccccc3)c(=O)oc12	-1	-31*	2	-4	-1
COc1ccccc1C(=O)Nc1ccc(C(=O)OCc2cc(=O)n3nc(C)sc3n2)cc1	-1	7	5	0	0
Cc1ccc(S(=O)(=O)c2cn(CC(=O)Nc3ccccc3)c3cc4c(cc3c2=O)OCO4)cc1	2	-8	-7	3	2
CCOC(=O)N1CCN(C(=O)CSCc2nc(-c3ccccc3C)oc2C)CC1	-1	-34*	8	-5	9
Cc1cccc(C)c1NC(=O)CN1CCN(CCCC(c2ccc(F)cc2)c2ccc(F)cc2)CC1	1	-53*	0	-6	8
O=C1CC(N2CCN(c3ccc(Cl)c(Cl)c3)CC2)C(=O)N1 (configuration not stated)	0	-21	16	-16	32*
Cc1ccc(NC(=O)C2CCCN2S(=O)(=O)c2cccc3cccnc23)cc1 (configuration not stated)	0	9	-4	-2	0
Cc1cc(C)cc(OCC(=O)OCC(=O)c2cc(C)n(C3CC3)c2C)c1	0	-30*	12	-7	5
OC(CNC1Cc2ccccc2C1)COc1ccc(Cl)cc1 (configuration not stated)	1	16	2	-3	40*
CC(C)[C@H](NC(=O)OCc1ccccc1)C(=O)OCC(=O)N1CCN(c2ccc(F)cc2)CC1	-1	-65*	2	-2	6
CC1CCN(C(c2ccccc2)c2sc3nc(-c4ccco4)nn3c2O)CC1 (configuration not stated)	0	.	-4	0	0
Cc1ccc2c(c1)N(CCCC(=O)NCc1cccc(F)c1)C(=O)CO2	-1	-7	6	-2	-3
COC(=O)CCC(=O)Nc1cccc(C(=O)Nc2cccc(Cl)c2)c1	0	7	4	-2	31*
COc1cccc(N2CCN(C(=O)c3cnn(-c4ccccc4Cl)c3C3CCN(C(=O)OC(C)(C)C)CC3)CC2)c1	0	-49*	-6	-5	1
CCOC(=O)N1CCN(Cc2nc3cc(NC(=O)c4ccc(OC)cc4)ccc3n2C(C)C)CC1	0	-39*	-21	-3	1
COc1cc(/C=C2\SC(=Nc3ccc(O)cc3)NC2=O)cc(OC)c1O	44*	-7	3	-2	17
c1ccc(Cn2nnc3c(N4CCC5(CC4)OCCO5)ncnc32)cc1	0	-4	-2	-7	-2
CCCCCCNC(=O)c1cn(CC)c2cc(N3CCN(C)CC3)c(F)cc2c1=O	-1	-50*	1	-13	87*
O=C(Nc1ccc(N2CCCC2)c(Cl)c1)c1ccco1	-1	-10	-10	-4	0
CC(C)CC(C(=O)NCC1CCN(Cc2ccc(F)cc2)CC1)N1Cc2ccccc2C1=O (configuration not stated)	0	9	-8	-3	2
CCn1nc(C)c2c(-c3ccccc3)cc(=O)n(C(C)C(=O)NCCc3ccccc3)c21 (configuration not stated)	0	13	-7	-4	1
C#CCOc1ccc(/C=C2/C(=O)ON=C2C)cc1Br	0	-16	-5	2	2
Fc1ccccc1N1CCN(C2CCN(Cc3c[nH]c4ccccc34)CC2)CC1	-1	-7	3	-7	46*
CCOC(=O)c1cnc2c(C)cc(C)cc2c1Nc1ccccc1OCC	0	-18	-4	1	1
Cc1ccc(Cl)cc1NC(=S)N(CCCN1CCOCC1)Cc1ccco1	0	-52*	0	-12	3

Source: PubChem BioAssay
